Key:
Experiment in all cases: log2 ratio of Biotin-Ahx-Ub-VS probe labelling (fragment/DMSO); higher = less target engagement (more negative = stronger competition), active = hit call of the paper (q ≤ 0.05, log2 ratio ≤ -1)
Conditions in all cases: compound concentration: 200 uM; treatment time: 3 h
[1] = molecular target: T1, OTUD6B (UniProt Q8N6M0)
T1 sequence (whole entry): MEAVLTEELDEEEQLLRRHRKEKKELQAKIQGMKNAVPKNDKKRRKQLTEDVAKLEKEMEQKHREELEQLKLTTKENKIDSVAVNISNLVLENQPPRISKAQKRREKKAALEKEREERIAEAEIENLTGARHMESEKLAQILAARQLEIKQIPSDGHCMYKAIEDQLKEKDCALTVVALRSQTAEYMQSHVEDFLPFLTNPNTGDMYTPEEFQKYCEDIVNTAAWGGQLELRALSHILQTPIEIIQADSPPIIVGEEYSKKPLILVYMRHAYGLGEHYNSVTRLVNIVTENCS
Summary of the method: (§1)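 Labelled DUBs were enriched with NeutrAvidin, digested with LysC and trypsin, and run by diaPASEF LC-MS/MS. The labelling used Biotin-Ahx-Ub-VS at 0.5 µM final for 1 h on HEK293T lysate (495 µg per sample) previously treated in triplicate with fragment at 200 µM or vehicle for 3 h. Values are average log2 fragment/vehicle ratios by unpaired t-test on global-median-normalised Spectronaut quantities of proteins with ≥2 unique peptides.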

[2] = molecular target: T2, OTUD7B (UniProt Q6GQQ9)
T2 sequence (whole entry): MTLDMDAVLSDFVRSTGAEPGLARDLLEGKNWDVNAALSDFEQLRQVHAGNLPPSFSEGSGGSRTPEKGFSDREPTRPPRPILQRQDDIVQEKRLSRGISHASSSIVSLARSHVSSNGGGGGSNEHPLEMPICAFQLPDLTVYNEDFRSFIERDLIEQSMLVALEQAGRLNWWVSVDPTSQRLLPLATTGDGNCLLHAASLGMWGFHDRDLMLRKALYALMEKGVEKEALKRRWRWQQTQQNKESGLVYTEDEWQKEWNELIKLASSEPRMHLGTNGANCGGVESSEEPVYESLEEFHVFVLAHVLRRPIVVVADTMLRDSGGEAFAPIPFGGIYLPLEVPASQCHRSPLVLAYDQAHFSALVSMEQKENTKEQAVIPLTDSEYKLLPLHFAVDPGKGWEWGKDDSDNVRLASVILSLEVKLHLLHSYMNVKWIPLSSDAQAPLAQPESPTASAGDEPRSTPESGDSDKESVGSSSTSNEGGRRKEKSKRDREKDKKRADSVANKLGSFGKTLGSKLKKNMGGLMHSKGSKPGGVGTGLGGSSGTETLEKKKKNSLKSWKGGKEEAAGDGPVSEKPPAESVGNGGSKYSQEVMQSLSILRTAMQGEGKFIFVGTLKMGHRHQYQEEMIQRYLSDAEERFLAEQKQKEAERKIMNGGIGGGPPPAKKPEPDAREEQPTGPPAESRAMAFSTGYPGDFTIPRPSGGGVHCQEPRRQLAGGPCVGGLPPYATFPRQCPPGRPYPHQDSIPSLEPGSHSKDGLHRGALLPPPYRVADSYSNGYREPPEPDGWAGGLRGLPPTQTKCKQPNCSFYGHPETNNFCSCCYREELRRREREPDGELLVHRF
Summary of the method: as §1

[3] = molecular target: PRPF8 (UniProt Q6P2Q9)
Summary of the method: as §1

[4] = molecular target: T3, PSMD7 (UniProt P51665)
T3 sequence (whole entry): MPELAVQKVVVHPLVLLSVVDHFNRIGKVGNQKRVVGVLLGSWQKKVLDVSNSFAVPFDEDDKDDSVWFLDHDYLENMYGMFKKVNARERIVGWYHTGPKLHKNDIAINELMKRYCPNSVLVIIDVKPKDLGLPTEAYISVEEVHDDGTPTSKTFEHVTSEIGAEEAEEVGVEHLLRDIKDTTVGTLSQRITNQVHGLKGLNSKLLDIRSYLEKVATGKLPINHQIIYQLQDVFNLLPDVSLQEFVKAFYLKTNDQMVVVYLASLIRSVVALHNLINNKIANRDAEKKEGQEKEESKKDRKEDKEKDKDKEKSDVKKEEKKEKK
Summary of the method: as §1

[5] = molecular target: UCHL1 (UniProt P09936)
Sequence of UCHL1 (P09936 whole entry, looked up): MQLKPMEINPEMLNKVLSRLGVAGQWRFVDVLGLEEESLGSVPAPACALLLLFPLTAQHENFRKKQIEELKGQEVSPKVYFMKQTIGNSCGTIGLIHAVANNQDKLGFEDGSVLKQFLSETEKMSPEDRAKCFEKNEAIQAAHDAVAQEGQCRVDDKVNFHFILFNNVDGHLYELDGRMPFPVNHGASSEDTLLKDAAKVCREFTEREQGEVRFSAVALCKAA
Summary of the method: as §1

[6] = molecular target: T4, UCHL3 (UniProt P15374)
T4 sequence (whole entry): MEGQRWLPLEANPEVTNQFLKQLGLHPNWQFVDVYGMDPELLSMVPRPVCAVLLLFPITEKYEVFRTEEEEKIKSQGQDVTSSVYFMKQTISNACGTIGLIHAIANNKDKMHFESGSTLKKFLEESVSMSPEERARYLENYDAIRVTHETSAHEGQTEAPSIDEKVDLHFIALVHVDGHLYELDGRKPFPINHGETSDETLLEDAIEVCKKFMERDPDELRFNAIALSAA
Summary of the method: as §1

[7] = molecular target: T5, UCHL5 (UniProt Q9Y5K5)
T5 sequence (whole entry): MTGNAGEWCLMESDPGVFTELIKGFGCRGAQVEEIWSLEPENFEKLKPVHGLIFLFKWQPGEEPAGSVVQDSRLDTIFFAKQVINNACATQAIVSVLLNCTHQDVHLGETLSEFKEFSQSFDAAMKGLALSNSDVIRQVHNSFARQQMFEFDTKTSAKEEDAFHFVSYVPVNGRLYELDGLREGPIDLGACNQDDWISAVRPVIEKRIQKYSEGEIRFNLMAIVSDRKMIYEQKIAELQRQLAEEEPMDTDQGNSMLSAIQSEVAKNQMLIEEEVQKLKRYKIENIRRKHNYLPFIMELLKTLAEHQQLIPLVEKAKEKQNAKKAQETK
Summary of the method: as §1

[8] = molecular target: USP10 (UniProt Q14694)
Sequence of USP10 (Q14694 whole entry): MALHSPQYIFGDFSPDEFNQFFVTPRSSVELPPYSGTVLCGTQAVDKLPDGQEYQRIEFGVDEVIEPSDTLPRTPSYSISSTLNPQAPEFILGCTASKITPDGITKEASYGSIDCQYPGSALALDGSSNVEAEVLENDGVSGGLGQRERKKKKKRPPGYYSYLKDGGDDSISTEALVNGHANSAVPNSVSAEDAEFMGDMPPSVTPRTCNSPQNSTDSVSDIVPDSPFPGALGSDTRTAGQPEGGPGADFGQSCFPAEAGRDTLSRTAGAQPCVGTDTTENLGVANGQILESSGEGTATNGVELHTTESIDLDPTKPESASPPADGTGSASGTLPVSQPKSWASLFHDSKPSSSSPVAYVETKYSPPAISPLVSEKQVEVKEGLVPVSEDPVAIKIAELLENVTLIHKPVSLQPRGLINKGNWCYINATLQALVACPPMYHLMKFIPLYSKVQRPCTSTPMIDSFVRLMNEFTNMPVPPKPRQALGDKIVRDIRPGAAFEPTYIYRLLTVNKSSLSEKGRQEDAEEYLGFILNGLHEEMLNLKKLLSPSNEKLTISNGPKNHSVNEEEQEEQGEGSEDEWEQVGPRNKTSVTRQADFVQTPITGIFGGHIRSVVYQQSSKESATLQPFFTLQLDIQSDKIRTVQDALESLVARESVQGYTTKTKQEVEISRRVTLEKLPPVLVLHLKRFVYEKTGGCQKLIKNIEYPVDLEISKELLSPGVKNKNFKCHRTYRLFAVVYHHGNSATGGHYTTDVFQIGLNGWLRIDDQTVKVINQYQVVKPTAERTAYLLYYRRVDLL
Summary of the method: as §1

[9] = molecular target: T6, USP15 (UniProt Q9Y4E8)
T6 sequence (whole entry): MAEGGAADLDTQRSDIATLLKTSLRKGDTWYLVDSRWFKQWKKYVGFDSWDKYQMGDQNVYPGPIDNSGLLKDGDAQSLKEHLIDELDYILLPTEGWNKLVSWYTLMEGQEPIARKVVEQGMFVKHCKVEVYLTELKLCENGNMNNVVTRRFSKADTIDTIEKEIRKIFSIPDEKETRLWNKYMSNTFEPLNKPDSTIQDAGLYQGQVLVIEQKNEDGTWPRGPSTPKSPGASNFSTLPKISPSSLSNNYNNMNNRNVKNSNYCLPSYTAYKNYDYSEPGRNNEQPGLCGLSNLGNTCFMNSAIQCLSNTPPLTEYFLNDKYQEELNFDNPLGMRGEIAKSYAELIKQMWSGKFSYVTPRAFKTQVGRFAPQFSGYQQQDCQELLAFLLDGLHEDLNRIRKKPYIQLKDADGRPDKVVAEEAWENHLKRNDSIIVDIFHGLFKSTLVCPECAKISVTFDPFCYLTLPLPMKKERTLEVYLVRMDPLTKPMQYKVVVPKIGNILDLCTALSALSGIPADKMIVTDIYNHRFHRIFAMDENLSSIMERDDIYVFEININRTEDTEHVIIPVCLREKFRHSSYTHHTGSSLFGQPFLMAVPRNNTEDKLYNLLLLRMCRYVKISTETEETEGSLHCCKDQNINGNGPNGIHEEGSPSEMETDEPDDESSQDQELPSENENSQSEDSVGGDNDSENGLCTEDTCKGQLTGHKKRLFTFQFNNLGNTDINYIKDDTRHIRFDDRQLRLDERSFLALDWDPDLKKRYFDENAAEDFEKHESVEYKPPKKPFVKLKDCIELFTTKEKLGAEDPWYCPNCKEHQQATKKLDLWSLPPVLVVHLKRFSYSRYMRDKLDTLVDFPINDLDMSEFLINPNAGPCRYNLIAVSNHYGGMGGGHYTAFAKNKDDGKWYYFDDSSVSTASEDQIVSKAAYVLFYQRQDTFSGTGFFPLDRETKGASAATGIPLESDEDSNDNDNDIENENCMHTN
Summary of the method: as §1

[10] = molecular target: USP16 (UniProt Q9Y5T5)
Sequence of USP16 (Q9Y5T5 whole entry, looked up): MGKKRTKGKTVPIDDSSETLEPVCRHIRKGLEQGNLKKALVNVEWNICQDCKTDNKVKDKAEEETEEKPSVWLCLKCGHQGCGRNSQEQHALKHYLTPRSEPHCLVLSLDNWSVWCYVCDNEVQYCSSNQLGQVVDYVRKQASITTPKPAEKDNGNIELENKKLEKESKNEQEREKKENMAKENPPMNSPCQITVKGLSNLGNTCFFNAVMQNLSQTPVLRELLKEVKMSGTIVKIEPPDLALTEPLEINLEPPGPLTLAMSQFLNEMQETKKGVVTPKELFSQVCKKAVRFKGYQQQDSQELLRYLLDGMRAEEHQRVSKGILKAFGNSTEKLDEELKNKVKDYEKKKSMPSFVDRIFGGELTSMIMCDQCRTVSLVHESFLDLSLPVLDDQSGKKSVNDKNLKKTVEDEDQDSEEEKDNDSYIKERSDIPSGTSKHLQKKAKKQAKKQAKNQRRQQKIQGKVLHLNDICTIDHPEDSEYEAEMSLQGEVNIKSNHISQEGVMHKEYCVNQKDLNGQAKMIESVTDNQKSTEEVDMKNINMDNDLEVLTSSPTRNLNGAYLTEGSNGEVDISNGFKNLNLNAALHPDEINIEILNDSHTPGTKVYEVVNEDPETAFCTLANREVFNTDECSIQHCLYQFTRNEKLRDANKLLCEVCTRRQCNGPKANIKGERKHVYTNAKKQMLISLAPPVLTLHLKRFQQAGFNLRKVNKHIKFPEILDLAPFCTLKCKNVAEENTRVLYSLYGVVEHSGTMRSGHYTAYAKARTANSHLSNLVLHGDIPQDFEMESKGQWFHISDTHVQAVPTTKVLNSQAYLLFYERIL
Summary of the method: as §1

Measured: log2 ratio of Biotin-Ahx-Ub-VS probe labelling

O=C(CCl)NCCC1COCCO1 (stereo not given)
inactive: [1] -0.0161 | [2] -0.0714 | [3] -0.0389 | [4] -0.237 | [6] 0.227 | [7] -0.221 | [8] -0.143 | [9] 0.0547 | [10] -0.519
active: [5] -1.39

O=C(CCl)Nc1ccccc1C(F)(F)F
inactive: [1] -0.447 | [2] -0.668 | [3] 0.155 | [4] -0.0779 | [5] -0.977 | [6] 0.2 | [7] -0.341 | [8] -0.0659 | [9] -0.122 | [10] -0.0895

CC1CN(c2ccc(NC(=O)CCl)cc2)CC(C)O1 (stereo not given)
active: [5] -1.48
inactive: [1] -0.241 | [2] -0.313 | [3] 0.0099 | [4] -0.00447 | [6] 0.00853 | [7] -0.366 | [8] -0.118 | [9] -0.153 | [10] -0.987

O=C(CCl)N1CCC(c2nc3ccccc3o2)CC1
inactive: [1] -0.508 | [2] -0.632 | [3] -0.0832 | [4] -0.495 | [6] 0.054 | [7] -0.349 | [8] -0.114 | [9] -0.214 | [10] 0.149
active: [5] -1.65

O=C(CCl)NC1CCS(=O)(=O)c2ccccc21 (stereo not given)
active: [2] -1.79 | [5] -1.81
inactive: [1] -0.258 | [3] -0.00882 | [4] -0.335 | [6] 0.125 | [7] -0.554 | [8] 0.0657 | [9] -0.242 | [10] -0.0991

Cc1nc(CC2CCN(C(=O)CCl)CC2)no1
inactive: [1] -0.781 | [2] -0.652 | [3] -0.314 | [4] 0.0562 | [6] -0.269 | [7] -0.792 | [8] -0.321 | [9] -0.77 | [10] 0.0849
active: [5] -1.96

Cc1cccc(N(CCC#N)C(=O)CCl)c1C
inactive: [1] 0.027 | [3] 0.241 | [4] 0.0381 | [6] 0.389 | [7] -0.0436 | [8] -0.0111 | [9] -0.0542 | [10] -0.0303
active: [2] -1.2 | [5] -1.09

Cl.O=C(CCl)NC1(c2ncccn2)CCC1
inactive: [1] 0.0771 | [2] -0.227 | [3] -0.0462 | [4] -0.289 | [6] 0.32 | [7] -0.0083 | [8] 0.0419 | [9] 0.0327 | [10] 0.0942
active: [5] -1.41

Cc1ccc(C)c(Oc2ccc(CNC(=O)CCl)cn2)c1.Cl
active: [2] -1.04 | [5] -1.3 | [6] -1.04
inactive: [1] -0.139 | [3] -0.126 | [4] -0.306 | [7] -0.435 | [8] -0.166 | [9] -0.359 | [10] -0.0509

Cl.Cn1ncc2c1CCCC2NC(=O)CCl (stereo not given)
inactive: [1] -0.272 | [3] 0.261 | [4] 0.0323 | [6] 0.241 | [7] -0.145 | [8] -0.078 | [9] -0.335 | [10] -0.096
active: [2] -2.04 | [5] -1.71

CN(CCC(O)c1ccc(Br)cc1)C(=O)CCl (stereo not given)
inactive: [1] -0.0417 | [3] 0.169 | [4] -0.221 | [6] -0.26 | [7] -0.331 | [8] -0.142 | [9] -0.337 | [10] 0.00689
active: [2] -1.37 | [5] -1.61

O=C(CCl)N1CCCCC12CCOCC2
inactive: [1] -0.371 | [2] -0.652 | [3] -0.0698 | [4] -0.183 | [6] -0.176 | [7] -0.503 | [8] -0.064 | [9] -0.474 | [10] -0.51
active: [5] -2.07

O=C(CCl)NCc1noc(C2CC2)n1
inactive: [1] -0.344 | [2] -0.572 | [3] -0.106 | [4] -0.219 | [6] 0.307 | [7] -0.363 | [8] -0.164 | [9] -0.193 | [10] -0.127
active: [5] -1.67

Cc1nnc(C(NC(=O)CCl)c2ccccc2)n1C (stereo not given)
inactive: [1] 0.622 | [2] 0.355 | [3] -0.283 | [4] 0.357 | [5] 0.102 | [6] 0.364 | [7] 0.534 | [8] 0.157 | [9] 0.629 | [10] -0.384

— the supplement of paper PMC11732987, “Enantioselective OTUD7B fragment discovery through chemoproteomics screening and high-throughput optimisation” (Communications Chemistry, 2025)
